From PubChem BioAssay
NR1D1 modulator = modulators of human Rev-erb alpha DNA binding; Rev-erbα–FITC-DNA binding, fluorescence polarization, 90 min; actives 0.79% (n = 370,000); AID 1259318; P20393; activity, % at 10 µM;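 active = activity above about 14%, limit read from the data; passing the limit was not always enough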;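 note: 0% = DMSO wells with 35 nM protein and 100% = DMSO wells with 750 nM protein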
Target sequence (P20393 whole entry, looked up): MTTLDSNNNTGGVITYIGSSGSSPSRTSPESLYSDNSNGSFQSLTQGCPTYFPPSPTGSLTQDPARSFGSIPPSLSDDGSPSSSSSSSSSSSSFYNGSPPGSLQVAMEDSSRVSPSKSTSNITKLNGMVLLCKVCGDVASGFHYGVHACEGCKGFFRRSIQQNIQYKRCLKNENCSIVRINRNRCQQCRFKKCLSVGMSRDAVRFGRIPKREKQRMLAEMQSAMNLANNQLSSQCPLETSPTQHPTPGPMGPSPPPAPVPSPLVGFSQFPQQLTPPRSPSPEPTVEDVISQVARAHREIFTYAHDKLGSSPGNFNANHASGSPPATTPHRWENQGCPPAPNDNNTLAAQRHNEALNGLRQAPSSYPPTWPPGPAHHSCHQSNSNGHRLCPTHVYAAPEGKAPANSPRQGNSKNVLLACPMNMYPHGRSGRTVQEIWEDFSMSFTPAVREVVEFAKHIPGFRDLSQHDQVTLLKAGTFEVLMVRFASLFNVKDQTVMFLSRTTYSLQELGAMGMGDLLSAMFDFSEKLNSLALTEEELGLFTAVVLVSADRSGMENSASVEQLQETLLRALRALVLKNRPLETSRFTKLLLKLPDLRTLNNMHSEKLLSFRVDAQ
EP2 mod = modulators of human EP2 prostaglandin E2 receptor | P43116 | EP2-expressing cells, cAMP HTRF FRET, PGE2 co-stimulation | induction, % at 25 µM | actives 0.83% (n = 260,000);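 active = compounds whose cAMP rise, as percent of the full-agonist control response, exceeds 60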;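 note: rat C6 glioma line stably carrying human EP2 under a CMV promoter; the protocol text gives 20 µM as final concentration; 100% = response of wells given 1 µM PGE2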
SKN-1 block = C. elegans SKN-1 inhibition | C. elegans VP596 Pgst-4::GFP/RFP ratio, acrylamide-induced, 24 h | inhibition, % at 21.8 µM | actives 0.49% (n = 360,000) | AID 624304;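 active = interference check ratio from 0.5 to 1.5 plus GFP to RFP signal ratio inhibition reaching or exceeding a fixed threshold, cut at about 30% in these data, passing the limit was not always enough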
PG9 binder = PG9 antibody binding by small molecule; actives 0.43% (n = 360,000); TR-FRET gp120-PG9 antibody binding; inhibition, % at 6.7 µM; AID 624416; in the data active = inhibition above about 8.5%
PGE2 EP2 inh = blocks the human prostaglandin E2 receptor EP2 | inhibition, % at 25 µM | C6 glioma cells expressing human EP2, cAMP TR-FRET; cells stimulated with saturating PGE2 | actives 0.52% (n = 260,000) | AID 1422;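 active = percent inhibition above 40 after rounding to a whole number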;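 note: rat C6 glioma host cells with rolipram phosphodiesterase inhibitor present; the protocol text gives 20 µM as final concentration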
RAM network inh = blocks the yeast RAM network. AID 868. actives 1.8% (n = 190,000). S. cerevisiae dse1pr::URA3 reporter, 5-FOA growth OD615, 2 d; analog-sensitive cbk1-as2 kinase mutant strain. inhibition, % at 50 µM;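 active = inhibition above a set limit, 3 SD over mean compound inhibition, cut at about 8.4% in these data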;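 note: 0% = DMSO-only wells with no growth and 100% = 10 µM 1-NA-PP1 full growth; inhibition rescues growth on 5-FOA so higher OD means more RAM inhibition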
The depositor's hits bear a star; . = no result shown. A selection: hits, their analogues and other compounds. The true share with any hit is near 2.9%.

SMILES | NR1D1 modulator | EP2 mod | SKN-1 block | PG9 binder | PGE2 EP2 inh | RAM network inh
O=C(Nc1nnc(-c2ccccc2)o1)c1nc2ccccc2s1 | 2 | -14 | -3 | 1 | 45* | .
COc1ccc(-c2cc(C(=O)Nc3c(C)n(C)n(-c4ccccc4)c3=O)c3ccccc3n2)cc1OC | -4 | . | 18 | 2 | . | .
Cc1sc2nc(C3CC3)n(C3CCN(C(=O)c4cccs4)CC3)c(=O)c2c1C | . | 49 | . | . | . | .
O=C(Nc1ccc(Cl)c(Cl)c1)N1CCN(c2ncccn2)CC1 | . | -155 | . | . | 20 | .
COc1ccc(NC(=O)C(=O)NCc2cccs2)cc1 | . | -11 | . | . | 10 | .
Cc1cc(=O)[nH]c(SC(C)C(=O)Nc2ccccc2)n1 (configuration not stated) | . | 4 | . | . | 9 | .
CCCCOc1ccc(S(=O)(=O)NNC(=O)c2cc3ccccc3o2)cc1 | 0 | -85 | 10 | -2 | 6 | 10*
Cc1ccc(C(=O)c2cc([N+](=O)[O-])ccc2N2CCOCC2)cc1C | 8 | 27 | -2 | -2 | 1 | 1
O=C(/C(N=Nc1cccc(C(F)(F)F)c1)=C(/O)c1cccs1)C(F)(F)F | -2 | -8 | 11 | -3 | 7 | .
OC(CN1CCC(O)(c2cccc(C(F)(F)F)c2)CC1)c1ccc(F)cc1 (configuration not stated) | . | -67 | . | . | 7 | .
C=CCN1C(=O)C2C(C(=O)NC3CCCCC3)C3C=CC2(O3)C1C(=O)NC(C)(C)C (configuration not stated) | . | 26 | . | . | 8 | .
CCc1cc2ccc(OC)cc2nc1SCC(=O)NCCc1ccc(OC)c(OC)c1 | . | 74* | . | . | 15 | .
CN1C(=O)SC(N(CC(N)=O)c2ccccc2)C1=O (configuration not stated) | . | -10 | . | . | 10 | .
Cc1nnc(NC(=O)c2c(Cl)cccc2Cl)s1 | . | -10 | . | . | 8 | .
CCOc1ccc2c(CC)cc(=O)oc2c1OCC | 2 | 18 | 7 | -3 | 13 | 2
COC(=O)CSc1nc(C)cc(C(F)(F)F)c1C#N | -1 | 4 | -8 | -5 | 10 | 1
O=C(CCN1C(=O)/C(=C/c2ccccc2)SC1=S)NNC(=O)c1ccncc1 | -4 | -52 | -3 | -4 | 5 | 8.8*
C=C(C)Cn1c(SCC)nc2c1c(=O)[nH]c(=O)n2C | . | -33 | . | . | 7 | .
COc1cccc(-c2nc(CSCC(=O)N3CCc4ccccc43)c(C)o2)c1 | 3 | -29 | 21 | -2 | 0 | 8.8*
Cc1ccc(S(=O)(=O)NCCC(c2ccc(F)cc2)c2ccco2)cc1 (configuration not stated) | 2 | 58 | 0 | 0 | 3 | 11*
COc1ccc(-c2[nH]ncc2N=Nc2ccccc2)cc1 | 1 | 62* | 12 | 2 | 5 | 2
CSCCC(NC(=O)c1ccc([N+](=O)[O-])cc1Cl)C(=O)OCC(=O)NCCCc1ccccc1 (configuration not stated) | 5 | -68 | -3 | -1 | 2 | 9.5*
CCOC(=O)c1c(C)n(-c2ccc(C)cc2)c2c(C(C(C)=O)C(=O)O)c(Br)c(O)c(O)c12 (configuration not stated) | 8 | 20 | -10 | -2 | 7 | 5
NCc1ccoc1C(=O)O | . | -26 | . | . | 7 | .
N=C(N)SCCc1ccncc1 | . | 16 | . | . | 48* | .
SMILES | NR1D1 modulator | EP2 mod | SKN-1 block | PG9 binder | PGE2 EP2 inh | RAM network inh
COc1ccccc1NC(=O)NNC(=O)COc1ccc2ccccc2c1 | 6 | . | -7 | 0 | . | .
COc1ccc(-n2c(C)cc(/C=C3\C(=O)NN(c4ccccc4)C3=O)c2C)cc1 | -5 | 10 | 2 | -1 | 5 | 5
CCOC(=O)c1c(-c2ccc(OCC)cc2)csc1NC(C)=O | . | 64* | . | . | 8 | .
Clc1ccc(-c2nnc(-c3ccccc3)o2)cn1 | 4 | . | 42* | -3 | . | .
Cc1cc(C(F)(F)F)c(C#N)c(Sc2ccccc2)n1 | -5 | 44 | 14 | -1 | -4 | 10.0*
COC(C(=O)N1CCC(O)(c2ccccn2)CC1)c1ccccc1 (configuration not stated) | . | -17 | . | . | . | .
Cc1cc(-c2cnc(C)nc2C2CCCN(Cc3cscn3)C2)on1 (configuration not stated) | . | 7 | . | . | . | .
O=C(NN1C(=O)/C(=C/C=C/c2ccccc2)SC1=S)c1ccncc1 | 0 | 1 | 14 | -5 | 3 | 9.3*
Cc1ccc(N2CC34C=CC(O3)C(C(=O)OC(C)C(=O)NC(C)(C)C)C4C2=O)c(C)c1 (configuration not stated) | . | -11 | . | . | 9 | .
OC(c1ccccc1)(c1ccc(F)cc1)C(c1ccccc1)N1CCOCC1 (configuration not stated) | . | 61* | -4 | . | 6 | 0
Cc1ccc(C(=O)c2no[n+]([O-])c2C(=O)c2ccc(C)cc2)cc1 | 3 | -45 | -13 | 2 | 50* | 0
Clc1cccc(NCc2nnc(SCc3ccc(Cl)cc3Cl)o2)c1 | -2 | 29 | 7 | 2 | 7 | 8.4*
COc1ccc(C2CC(c3cccs3)=NN2C(=O)CSc2nc3ccccc3s2)cc1 (configuration not stated) | 10 | 4 | 8 | -1 | 6 | 6
CCOC(=O)c1c(Nc2ccc(Cl)cc2)sc(/C=C2\C=Nc3ccccc32)c1O | -4 | -1 | 11 | 1 | 9 | 9.3*
FC(F)(F)c1ccc(-c2nnc(-c3cccnc3)o2)cc1 | 7 | . | 3 | 2 | . | .
CC1CCCN(c2nc3c(c(=O)[nH]2)CCN(Cc2ccc(N4CCCC4)c(F)c2)C3)C1 (configuration not stated) | . | -4 | . | . | 4 | .
CC(Oc1ccc(Br)cc1)C(=O)O/N=C(\N)c1ccncc1 (configuration not stated) | 0 | . | 54* | -3 | . | .
COc1ccc(-c2nc(CSCC(=O)N3CCc4ccccc43)c(C)o2)cc1OC | 0 | -47 | -19 | 0 | 2 | 5
Cc1nc(NC2CCN(C(=O)C(C)(C)c3ccc(Cl)cc3)CC2)[nH]c(=O)c1C | . | -17 | . | . | . | .
C=CCn1c(N2CCC(C(=O)NCCOC)CC2)nc2ccccc21 | . | -24 | . | . | . | .
COCCOC(=O)c1c(C)nc(SCC(=O)Nc2ccc(OC)cc2)c(C#N)c1-c1ccco1 | 21 | -23 | -11 | 5 | 7 | 0
C[C@H]1C[C@@H]2[C@@H]3CCC4=CC(=O)C=C[C@@]4(C)[C@@]3(Cl)[C@H](Cl)C[C@@]2(C)[C@]1(O)C(=O)COP(=O)(O)O | . | 16 | . | . | 41* | .
Cc1nn2cc(-c3ccc(-c4ccccc4)cc3)nc2s1 | 3 | -9 | -5 | 3 | 14 | 4
Cc1ccc(NC2SC(=O)N(C)C2=O)c(C)c1 (configuration not stated) | . | 1 | . | . | 15 | .
C/C(=N\NC(=O)c1ccc(C)cc1C)c1ccc2c(c1)Nc1ccccc1S2 | 4 | -75 | 9 | -5 | 43* | 4
SMILES | NR1D1 modulator | EP2 mod | SKN-1 block | PG9 binder | PGE2 EP2 inh | RAM network inh
COc1cccc(C(O)CN2CCC(O)(c3cccc(C)c3)CC2)c1 (configuration not stated) | . | -32 | . | . | 6 | .
COc1ccccc1C1(NC(=O)c2ccc3c(c2)OCO3)CCCC1 | . | -30 | . | . | . | .
O=[N+]([O-])c1ccc2ncccc2c1CCc1c([N+](=O)[O-])ccc2ncccc12 | . | 4 | . | . | 53* | .
CCn1c(SCC(=O)Nc2nc3ccc(C)cc3s2)nc2c(c1=O)SC(C)C2 (configuration not stated) | . | -27 | 23 | . | 28 | 10*
COc1ccc(C(C)NC(=O)Cn2nc(C)n3c(cc4sccc43)c2=O)cc1 (configuration not stated) | . | 8 | . | . | . | .
O=C(NC1CC1)c1cc(-c2ccc(Br)cc2)nc2ccccc12 | 1 | . | 36* | -1 | . | .
Cc1ccc(S(=O)(=O)N(C)CC(O)Cn2c3ccccc3c3ccccc32)cc1 (configuration not stated) | 0 | -32 | 5 | 0 | 15 | 8.6*
COC(=O)[C@H]1CN(C(=O)CC2NC(=O)c3ccccc32)C[C@@H]1c1ccc(F)cc1 (some centres not stated) | . | -1 | . | . | . | .
